KCNH2 WT inh: qHTS for Inhibitors of KCHN2 3.1: Wildtype qHTS | U2OS, BacMam KCNH2, thallium flux FluxOr; active compounds read low | 0.37% of 340,000 active | Voltage-gated inwardly rectifying potassium channel KCNH2 (Homo sapiens), Q12809 | activity change, % at 1.84 µM;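 active = maximum activity change below -70%; inconclusive = maximum activity change between -70% and -50%; inactive = maximum activity change above -50%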
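U2OS cells were transduced with wild-type KCNH2 virus (2.03 x 10^8 / mL) for 4 h at room temperature, then cultured overnight at 37 C. Thallium flux was read with FluxOr dye. Rate constants were normalized to DMSO controls.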
RGS4 inhibitor: Inhibitors of Regulator of G Protein Signaling (RGS) 4: qHTS | Potency, µM (titrated, usually from 114 µM), inactives show top-dose activity change, negative = inhibition, hits mostly inhibitors | 0.039% of 390,000 active | Regulator of G-protein signaling 4 (Homo sapiens), P49798 | AID 504845, 2011 | Transcreener GDP fluorescence polarization, RGS4-accelerated GTP hydrolysis; note: potency is the fitted concentration of half-maximal effect; nearly all actives have a fitted effect of over 75% in size
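MLSMR compounds (23 nl, pin-transferred) preincubated 10 min at room temperature with a 500nM (2x) first reagent, then RGS4 at 900nM (2x) plus Transcreener GDP mix added; fluorescence polarization (620/688 nm) read before and after 90 min at 30 °C.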
GCN5L2 inh: qHTS Assay for Inhibitors of GCN5L2 | Histone acetyltransferase KAT2A (Homo sapiens), Q92830 | 0.21% of 390,000 active | Potency, µM (titrated, usually from 58.9 µM), for inactives: at the top dose activity change, negative = inhibition, most hits filed as inhibitors | AID 504327, 2011 | GCN5L2 HAT assay, ThioGlo1 CoA-SH fluorescence; note: potency is the fitted concentration of half-maximal effect
Target sequence (Q92830 whole entry, looked up): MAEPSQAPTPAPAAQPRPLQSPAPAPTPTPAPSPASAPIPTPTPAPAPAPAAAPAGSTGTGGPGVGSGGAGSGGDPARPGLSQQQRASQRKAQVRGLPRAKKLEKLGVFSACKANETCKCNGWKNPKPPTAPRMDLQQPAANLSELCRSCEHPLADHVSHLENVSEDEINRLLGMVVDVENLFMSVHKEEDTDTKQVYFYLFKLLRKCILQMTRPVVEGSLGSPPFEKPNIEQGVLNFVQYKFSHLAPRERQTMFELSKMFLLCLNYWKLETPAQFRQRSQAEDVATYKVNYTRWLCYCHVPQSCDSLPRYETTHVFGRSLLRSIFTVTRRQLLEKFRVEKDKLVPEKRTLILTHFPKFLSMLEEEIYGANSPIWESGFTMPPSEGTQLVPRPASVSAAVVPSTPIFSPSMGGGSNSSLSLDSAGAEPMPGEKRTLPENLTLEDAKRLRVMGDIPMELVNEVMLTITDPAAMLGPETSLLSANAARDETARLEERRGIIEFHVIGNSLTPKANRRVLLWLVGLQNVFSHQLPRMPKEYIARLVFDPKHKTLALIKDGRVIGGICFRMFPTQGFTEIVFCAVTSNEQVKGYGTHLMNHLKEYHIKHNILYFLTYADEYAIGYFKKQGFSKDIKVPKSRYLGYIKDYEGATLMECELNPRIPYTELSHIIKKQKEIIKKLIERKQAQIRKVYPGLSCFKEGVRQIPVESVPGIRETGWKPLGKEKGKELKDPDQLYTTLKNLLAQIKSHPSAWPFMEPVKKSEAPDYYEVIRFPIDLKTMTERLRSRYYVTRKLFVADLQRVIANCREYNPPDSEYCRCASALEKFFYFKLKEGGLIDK
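GCN5L2 (20 nM) in 50mM HEPES pH 7.5, 0.1mM EDTA, 0.01% Tween-20 preincubated 15 min with compounds at room temperature. Reaction started with H3(1-25) 75uM, acetyl-CoA 70uM, ThioGlo1 50uM; CoA-thiol fluorescence (Ex340/Em540) read at 0 and 20 min.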
KCNH2 3.1 inh: qHTS for Inhibitors of KCHN2 3.1: Mutant qHTS | Potassium voltage-gated channel subfamily H member 2, brain isoform KCNH2 3.1 (human) | U2OS KCNH2 3.1, thallium flux FluxOr; active compounds read low | activity change, % (tested at about 1.8 µM) | 0.95% of 340,000 active;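 active = maximum activity change below -70%; inconclusive = maximum activity change from -70% to -50%; inactive = maximum activity change above -50%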;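 note: thallium influx rate constant from kinetic fluorescence after stimulation buffer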
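Kinetic fluorescence (2 min after stimulation buffer) measures Tl+ influx through KCNH2 3.1 expressed by viral transduction in U2OS cells; the rate constant is normalized against DMSO controls serving as positive and negative references.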
Pin1 inhibitor: qHTS Assay to Find Inhibitors of Pin1 | Pin1 FP peptide displacement, HiFluor488, 10 min | AID 504891, 2011 | 0.009% of 390,000 active | Potency, µM (doses to about 115 µM), for the others: at the highest dose activity, negative = inhibition, usual class: inhibitors; active = well fitted inhibition curve with a large enough effect in the polarisation, with a control signal flat, not every such curve was filed as active; inconclusive = small, poorly fitted or top-dose-only effect, or effect the other way, or a change in a side signal; inactive = no such curve, though single readings can be large or run the other way; the % refers to the polarisation; note: potency is the fitted concentration of half-maximal effect
PGK inhibitor: qHTS Assay to Find Inhibitors of Phosphoglycerate Kinase | Phosphoglycerate kinase, glycosomal (Trypanosoma brucei brucei), P07378 | PGK/GAPDH coupled, Kinase-Glo luminescence, 60 min | Potency, µM (highest dose often 57.5 µM), inactives show at the top dose activity change, negative = inhibition, most hits filed as inhibitors | 0.043% of 380,000 active | AID 602233, 2012; note: potency is the fitted concentration of half-maximal effect; nearly all actives have a fitted effect of over 60% in size
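Luminescent ATP detection (Kinase-Glo Plus) follows a 60-minute room-temperature incubation, with wells lacking PGK as controls. Buffer: 100 mM TEA (pH 7.6), 5 mM MgCl2, 0.01% Tween-20. Coupling enzyme GAPDH (100 nM final) supplies unstable 1,3-BPG in-well.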
An asterisk follows results filed as active; [ ] = another dose, or the depositor's remark. The list is not random: actives were taken first. Their share in the collection is about 1.2%. Unless noted, calls come from the whole dose curve; as a rule, active = well fitted curve in the direction sought with a large enough effect; inconclusive = small, poorly fitted or top-dose-only effect, or another doubt; inactive = no such curve, though single readings can be large; an effect the other way counts as inactive or inconclusive. % is set by controls: 0 for no effect and ±100 for the full control effect.

`Cc1ccccc1CNC(=O)c1nn(-c2ccccc2F)nc1CO` gave RGS4 inhibitor -4.8%, GCN5L2 inh 4.2%, Pin1 inhibitor 0.7% and PGK inhibitor 6.9%.
CSc1ccc(/C=N/NC(=O)CN2CCN(Cc3ccccc3Cl)CC2)cc1 was read as KCNH2 WT inh 28.5, RGS4 inhibitor -18.0%, GCN5L2 inh -7.9%, KCNH2 3.1 inh -82.2*, Pin1 inhibitor -3.4% and PGK inhibitor -6.4%.
For O=C(CNC(=S)N(CCCN1CCOCC1)Cc1cccs1)NCc1ccccc1Cl the results were KCNH2 WT inh -112.6*, RGS4 inhibitor -22.5%, GCN5L2 inh -3.8%, KCNH2 3.1 inh -123.0*, Pin1 inhibitor 2.6% and PGK inhibitor inactive.
Screening COC(=O)c1c(NC(=O)C2COc3ccccc3O2)sc2c1CCN(Cc1ccccc1)C2 (configuration not stated) returned KCNH2 WT inh 2.5, RGS4 inhibitor -20.9%, GCN5L2 inh -8.2%, KCNH2 3.1 inh -92.1*, Pin1 inhibitor inconclusive and PGK inhibitor inactive.
Cc1ccc(S(=O)(=O)N2CC=C(c3c(C)n(CC(=O)N4CCCC4)c4ccccc34)CC2)cc1C was read as RGS4 inhibitor -2.5%, GCN5L2 inh -5.1%, Pin1 inhibitor inconclusive and PGK inhibitor -1.9%.
`CS(=O)(=O)c1ccc(Cl)c(NC(=O)CSc2nc3ccccc3c(=O)n2Cc2ccco2)c1` gave KCNH2 WT inh -13.4, RGS4 inhibitor 31.4%, GCN5L2 inh 0.3%, KCNH2 3.1 inh -97.6*, Pin1 inhibitor -3.8% and PGK inhibitor -3.6%.
`OC(CN1C2=NCCN2c2ccccc21)c1ccc(Br)cc1` (configuration not stated) gave KCNH2 WT inh 21.1, RGS4 inhibitor -17.2%, GCN5L2 inh 0.7%, KCNH2 3.1 inh -72.9*, Pin1 inhibitor -0.9% and PGK inhibitor -2.7%.
O=C(COC(=O)/C=C/c1ccc(OC(F)F)cc1)NCc1cccs1 was read as KCNH2 WT inh 23.9, RGS4 inhibitor -17.9%, GCN5L2 inh 46.6%, KCNH2 3.1 inh -2.0, Pin1 inhibitor -1.0% and PGK inhibitor 1.6%.
Cc1ccc([N+](=O)[O-])c(OCCN2CCCCCC2)c1 was read as KCNH2 WT inh 20.3, RGS4 inhibitor 13.3%, GCN5L2 inh -1.7%, KCNH2 3.1 inh 1.7, Pin1 inhibitor 1.2% and PGK inhibitor 5.1%.
For CCc1ccc(Nc2nnc(SCC(=O)Nc3sccc3C(N)=O)s2)cc1 the results were KCNH2 WT inh 3.5, RGS4 inhibitor -52.8%, GCN5L2 inh -5.4%, KCNH2 3.1 inh -18.9, Pin1 inhibitor 31.5% and PGK inhibitor -3.1%.
Screening COc1ccc(Nc2cc(C(=O)NCCCN(C)Cc3ccccc3)c3ccccc3n2)cc1OC returned RGS4 inhibitor -13.4%, GCN5L2 inh 2.1%, Pin1 inhibitor 1.2% and PGK inhibitor -7.2%.
O=C1C(=Cc2ccc(Br)o2)C(=O)c2ccccc21 was read as KCNH2 WT inh 2.5, RGS4 inhibitor inconclusive, GCN5L2 inh inconclusive, KCNH2 3.1 inh -3.7, Pin1 inhibitor 3.01µM* and PGK inhibitor 7.94µM*.
For Cc1ccc(/C=N/NC(=O)CN2CCN(Cc3ccccc3Cl)CC2)o1 the results were KCNH2 WT inh 11.2, RGS4 inhibitor 18.2%, GCN5L2 inh -3.1%, KCNH2 3.1 inh 8.2, Pin1 inhibitor -3.1% and PGK inhibitor -7.9%.
For Cc1ccc(C)c(SCC(=O)NC(=O)Nc2ccc3c(c2)OCCO3)c1 the results were KCNH2 WT inh -79.1*, RGS4 inhibitor -14.9%, GCN5L2 inh -5.9%, KCNH2 3.1 inh 4.8, Pin1 inhibitor 1.1% and PGK inhibitor -6.1%.
`COc1cccc(-c2onc3ccc(C(C)=O)cc23)c1` gave KCNH2 WT inh 3.9, RGS4 inhibitor -30.3%, GCN5L2 inh -17.2%, KCNH2 3.1 inh 7.6, Pin1 inhibitor -8.0% and PGK inhibitor inactive.
For Cc1cc(C)n2ncc(C(=O)NCc3ccccc3)c2n1 the results were KCNH2 WT inh -4.6, RGS4 inhibitor 10.1%, GCN5L2 inh -10.6%, KCNH2 3.1 inh -87.1*, Pin1 inhibitor 5.7% and PGK inhibitor 4.7%.
COc1cc(CN(C(=O)c2ccc(OC(C)C)cc2)c2ccccn2)cc(OC)c1OC was read as RGS4 inhibitor 39.9%, GCN5L2 inh -0.9%, Pin1 inhibitor -4.7% and PGK inhibitor 8.6%.
`CCCCCC(=O)Nc1cc(S(=O)(=O)O)cc2cc(S(=O)(=O)O)cc(O)c12` gave KCNH2 WT inh -2.0, RGS4 inhibitor 7.1%, KCNH2 3.1 inh 8.2, Pin1 inhibitor inconclusive and PGK inhibitor 1.12µM*.
For COC(=O)c1ccc2c(=O)n(Cc3ccco3)c(SCC(=O)Nc3ccc(C)c(Cl)c3)nc2c1 the results were KCNH2 WT inh -18.3, RGS4 inhibitor -14.3%, GCN5L2 inh -0.3%, KCNH2 3.1 inh -75.1*, Pin1 inhibitor -0.7% and PGK inhibitor 1.6%.
For Cc1nonc1C(=O)N/N=C/c1ccc([N+](=O)[O-])o1 the results were KCNH2 WT inh 2.9, RGS4 inhibitor -10.6%, GCN5L2 inh -7.1%, KCNH2 3.1 inh 8.1, Pin1 inhibitor 1.9% and PGK inhibitor -10.2%.
`Cc1cnc2c(c1)C(=O)c1ccccc1-2` gave KCNH2 WT inh 0.9, RGS4 inhibitor 12.7%, GCN5L2 inh 7.4%, KCNH2 3.1 inh -110.5*, Pin1 inhibitor 1.1% and PGK inhibitor -4.2%.
Screening O=C1C=C(c2ccc3ccccc3c2)C[C@@H](c2ccc(F)cc2)C1 returned KCNH2 WT inh -7.3, RGS4 inhibitor 11.6%, GCN5L2 inh -23.6%, KCNH2 3.1 inh -85.8*, Pin1 inhibitor 2.6% and PGK inhibitor inactive.
Screening CCOC(=O)C1(CCCc2ccccc2)CCN(Cc2cnn(C)c2)CC1 returned KCNH2 WT inh 23.4, RGS4 inhibitor 11.1%, GCN5L2 inh -12.7%, KCNH2 3.1 inh -17.2, Pin1 inhibitor -2.5% and PGK inhibitor -6.5%.
COc1ccc(F)cc1CN1CCN(CC(=O)Nc2ccccc2C(=O)NC2CC2)CC1 was read as KCNH2 WT inh -107.2*, RGS4 inhibitor 7.0%, GCN5L2 inh -4.9%, KCNH2 3.1 inh -106.2*, Pin1 inhibitor -1.6% and PGK inhibitor -4.9%.
CN(C)c1ccc(C=c2c3ccccc3n3c2cc(-c2ccccc2)[n+]3C)cc1 was read as KCNH2 WT inh 2.9, RGS4 inhibitor -35.3%, KCNH2 3.1 inh 14.6, Pin1 inhibitor inconclusive and PGK inhibitor -15.7%.

Assay outcomes (PubChem BioAssay)
